Assay results published in paper PMC5700166.

Tests used:
Assay in all cases: protein-binding microarray (PBM); PBM: ~300 nM protein, 6 mM HEPES pH 7.8, 80 mM KCl, 0.5 mM EDTA, 0.5 mM EGTA, 6% glycerol, 35 ng/ul poly-dIdC, 1% milk, 1 h, room temperature; Ap Aiptasia and Nv Nematostella (sea anemones) / Co Capsaspora / Aq Amphimedon (sponge) / Dm Drosophila / Hu human; RHD is the Rel homology domain; high values mean tight binding
Conditions in all cases: dsDNA, one strand shown
GST-Ap-NF-kB RHD = biological target: T1, GST-Ap-NF-kB RHD (Exaiptasia pallida (Aiptasia), UniProt A0A913YAJ5 2-422)
T1 sequence: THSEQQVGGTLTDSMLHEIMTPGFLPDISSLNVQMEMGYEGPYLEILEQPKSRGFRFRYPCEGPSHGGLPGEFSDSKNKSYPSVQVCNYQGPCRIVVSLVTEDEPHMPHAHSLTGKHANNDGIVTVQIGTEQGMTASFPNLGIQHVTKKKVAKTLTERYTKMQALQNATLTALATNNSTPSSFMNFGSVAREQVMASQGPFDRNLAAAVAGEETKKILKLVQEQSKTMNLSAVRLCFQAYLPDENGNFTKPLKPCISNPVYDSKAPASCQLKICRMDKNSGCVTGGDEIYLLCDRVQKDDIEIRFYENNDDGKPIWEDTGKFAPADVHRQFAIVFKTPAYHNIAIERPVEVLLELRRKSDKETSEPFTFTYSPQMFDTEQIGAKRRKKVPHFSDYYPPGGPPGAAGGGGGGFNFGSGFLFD

[1] = biological target: T2, GST-Nv-NF-kB (Cys allele) (Nematostella vectensis, UniProt E5G601 2-411)
T2 sequence: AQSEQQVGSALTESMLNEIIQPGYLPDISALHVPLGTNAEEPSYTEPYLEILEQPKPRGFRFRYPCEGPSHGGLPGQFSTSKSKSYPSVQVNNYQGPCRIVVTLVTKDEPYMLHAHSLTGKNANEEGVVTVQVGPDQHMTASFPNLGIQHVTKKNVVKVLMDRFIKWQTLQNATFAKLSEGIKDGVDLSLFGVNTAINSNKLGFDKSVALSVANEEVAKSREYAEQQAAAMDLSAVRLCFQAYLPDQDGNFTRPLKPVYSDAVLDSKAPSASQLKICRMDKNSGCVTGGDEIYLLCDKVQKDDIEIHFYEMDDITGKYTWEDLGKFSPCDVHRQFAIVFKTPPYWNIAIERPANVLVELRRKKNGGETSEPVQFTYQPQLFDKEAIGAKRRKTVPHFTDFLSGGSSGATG

GST-Co-NF-kB = biological target: T3, GST-Co-NF-kB (Capsaspora owczarzaki, UniProt F1ARL5 200-546)
T3 sequence: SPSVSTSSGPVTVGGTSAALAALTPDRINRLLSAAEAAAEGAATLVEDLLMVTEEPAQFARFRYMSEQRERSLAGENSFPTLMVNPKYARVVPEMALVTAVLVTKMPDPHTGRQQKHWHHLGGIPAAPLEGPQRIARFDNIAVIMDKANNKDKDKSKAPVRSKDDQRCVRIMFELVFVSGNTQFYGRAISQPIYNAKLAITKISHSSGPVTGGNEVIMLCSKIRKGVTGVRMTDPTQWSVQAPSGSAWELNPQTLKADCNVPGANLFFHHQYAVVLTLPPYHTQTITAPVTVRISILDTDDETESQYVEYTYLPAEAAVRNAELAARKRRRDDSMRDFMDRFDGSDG

GST-Dm-Relish = biological target: T4, GST-Dm-Relish (Drosophila melanogaster, UniProt Q94527 99-473)
T4 sequence: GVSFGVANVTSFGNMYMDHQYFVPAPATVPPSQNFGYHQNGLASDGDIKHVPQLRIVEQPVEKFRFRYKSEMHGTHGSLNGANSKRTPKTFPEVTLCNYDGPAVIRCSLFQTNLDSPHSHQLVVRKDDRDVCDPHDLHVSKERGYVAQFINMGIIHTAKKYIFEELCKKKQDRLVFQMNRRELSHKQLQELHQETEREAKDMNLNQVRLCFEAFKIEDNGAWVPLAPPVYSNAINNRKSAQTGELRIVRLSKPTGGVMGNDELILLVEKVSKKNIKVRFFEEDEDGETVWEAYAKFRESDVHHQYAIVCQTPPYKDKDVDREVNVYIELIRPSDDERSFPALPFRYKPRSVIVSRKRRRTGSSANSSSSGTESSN

GST-Aq-NF-kB = biological target: T5, GST-Aq-NF-kB (Amphimedon queenslandica, UniProt A9Y5G7 2-389)
T5 sequence: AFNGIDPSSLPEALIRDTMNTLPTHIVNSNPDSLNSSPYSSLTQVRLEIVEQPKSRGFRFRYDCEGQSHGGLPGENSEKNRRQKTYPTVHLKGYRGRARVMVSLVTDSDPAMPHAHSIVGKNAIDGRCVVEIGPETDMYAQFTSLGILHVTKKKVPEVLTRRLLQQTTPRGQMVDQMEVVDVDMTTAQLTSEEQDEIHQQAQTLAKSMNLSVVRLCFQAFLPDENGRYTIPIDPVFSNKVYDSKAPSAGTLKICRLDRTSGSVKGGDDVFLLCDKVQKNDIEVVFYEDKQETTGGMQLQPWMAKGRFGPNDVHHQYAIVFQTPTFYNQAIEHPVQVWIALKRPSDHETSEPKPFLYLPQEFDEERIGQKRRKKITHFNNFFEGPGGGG

| Sequence | binding signal (GST-Ap-NF-kB RHD) [z-score] | binding signal [1] [z-score] | binding signal (GST-Co-NF-kB) [z-score] | binding signal (GST-Dm-Relish) [z-score] | binding signal (GST-Aq-NF-kB) [z-score] |
| --- | --- | --- | --- | --- | --- |
| CCGATTAACATCAGAATGCCCCCTGATGTTAATCGGGTCTTGATTCGCTTGACGCTGCTG | 4.74 | 5.02 | 2.56 | 3.56 | 5.26 |
| CCGATTAACATCACGGGAGTTCCTGATGTTAATCGGGTCTTGATTCGCTTGACGCTGCTG | 3.99 | 3.71 | 1.77 | 4.98 | 5.04 |
| CCGATTAACATCAGGGACACCCCTGATGTTAATCGGGTCTTGATTCGCTTGACGCTGCTG | 6.11 | 4.44 | 3.39 | 7.09 | 6.84 |
| CCGATTAACATCACCCATCCCCCTGATGTTAATCGGGTCTTGATTCGCTTGACGCTGCTG | 4.59 | 3.91 | 3.26 | 2.93 | 3.73 |
| CCGATTAACATCAGCCCCCCCCATGATGTTAATCGGGTCTTGATTCGCTTGACGCTGCTG | 4.34 | 2.9 | 5.27 | 4.42 | 4.51 |
| CCGATTAACATCACGGAAACCCCTGATGTTAATCGGGTCTTGATTCGCTTGACGCTGCTG | 5.32 | 4.37 | 2.13 | 7.12 | 5.38 |
| CCGATTAACATCAGATGTCCCCCTGATGTTAATCGGGTCTTGATTCGCTTGACGCTGCTG | 6.05 | 5.16 | 5.82 | 2.8 | 4.73 |
| CCGATTAACATCAGGGAAAGAAATGATGTTAATCGGGTCTTGATTCGCTTGACGCTGCTG | 1.61 | 3.74 | 4.91 | 1.72 | 3.72 |
| CCGATTAACATCAGGGGGATAGATGATGTTAATCGGGTCTTGATTCGCTTGACGCTGCTG | 4.85 | 3.25 | 5.41 | 2.03 | 3.47 |
| CCGATTAACATCAGAAATTCCCATGATGTTAATCGGGTCTTGATTCGCTTGACGCTGCTG | 4.5 | 6.44 | 4.07 | 5.05 | 4.99 |
| CCGATTAACATCACGGGGAGTCCTGATGTTAATCGGGTCTTGATTCGCTTGACGCTGCTG | 7.06 | 3.95 | 4.24 | 8.09 | 5.02 |
| CCGATTAACATCAGATTTTTCCCTGATGTTAATCGGGTCTTGATTCGCTTGACGCTGCTG | 3.33 | 5.35 | 5.52 | 1.54 | 5.5 |
| CCGATTAACATCAGGGAATTACATGATGTTAATCGGGTCTTGATTCGCTTGACGCTGCTG | 4.01 | 5.15 | 4.3 | 8.99 | 4.92 |
| CCGATTAACATCAGGGAACAACCTGATGTTAATCGGGTCTTGATTCGCTTGACGCTGCTG | 2.52 | 2.46 | 1.05 | 4.7 | 4.61 |
| CCGATTAACATCAAGTTTTCCCATGATGTTAATCGGGTCTTGATTCGCTTGACGCTGCTG | 2.53 | 3.86 | 4.78 | 1.42 | 2.83 |
| CCGATTAACATCAAGAGTTTCCCTGATGTTAATCGGGTCTTGATTCGCTTGACGCTGCTG | 4.29 | 5.34 | 3.98 | 2.43 | 5.12 |
| CCGATTAACATCAGGGGACAACCTGATGTTAATCGGGTCTTGATTCGCTTGACGCTGCTG | 4.96 | 4.76 | 3.44 | 3.96 | 5.18 |
| CCGATTAACATCAAGGTTTTCCCTGATGTTAATCGGGTCTTGATTCGCTTGACGCTGCTG | 4.36 | 5.34 | 4.71 | 5.1 | 5.65 |
| CCGATTAACATCAGGGGACTATATGATGTTAATCGGGTCTTGATTCGCTTGACGCTGCTG | 5.4 | 4.97 | 2.59 | 2.85 | 4.61 |
| CCGATTAACATCAGGGGGCATTATGATGTTAATCGGGTCTTGATTCGCTTGACGCTGCTG | 3.92 | 4.06 | 2.64 | 2.7 | 4.27 |
| CCGATTAACATCAGGGGGTGATATGATGTTAATCGGGTCTTGATTCGCTTGACGCTGCTG | 3.88 | 3.66 | 4.73 | 2.63 | 4.56 |
| CCGATTAACATCAGGGGCTACCCTGATGTTAATCGGGTCTTGATTCGCTTGACGCTGCTG | 4.03 | 3.47 | 1.76 | 3.48 | 6.2 |
| CCGATTAACATCAGGGAAAAAACTGATGTTAATCGGGTCTTGATTCGCTTGACGCTGCTG | 2.85 | 4.45 | 5.17 | 5.49 | 5.31 |
| CCGATTAACATCACGGGAAACCCTGATGTTAATCGGGTCTTGATTCGCTTGACGCTGCTG | 4.31 | 4.16 | 3.68 | 7.56 | 5.65 |
| CCGATTAACATCAATATTTACCCTGATGTTAATCGGGTCTTGATTCGCTTGACGCTGCTG | 1.68 | 3.08 | 3.33 | 1.66 | 2.34 |
| CCGATTAACATCAGGACTTCCCATGATGTTAATCGGGTCTTGATTCGCTTGACGCTGCTG | 3.08 | 2.46 | 1.82 | 7.81 | 4.72 |
| CCGATTAACATCAGACAATTCCCTGATGTTAATCGGGTCTTGATTCGCTTGACGCTGCTG | 3.02 | 5 | 2.28 | 1.37 | 4.77 |
